Only some compounds are listed: those with a hit (about 32% of all), similar ones and a draw of the others.
CYP2C19 act = human CYP2C19 activators, primary screen, biochemical, luminescence. Cytochrome P450 2C19 (Homo sapiens), P33261. recombinant CYP2C19, luciferin-H EGE luminescence; stronger effect = higher value; 0 = fully inhibited enzyme, 1 = untreated enzyme. activation factor at 5 µM. 96,000 tested, under 10 active;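 active means activation factor of at least 2 at 5 µM in the primary screen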
CYP2C19 inhib = blockers of cytochrome P450 2C19 activity – biochemical, luminescence, ADME assay, primary screen. inhibition, % at 5 µM. P33261. actives 21% (n = 96,000). CYP2C19 Supersomes, luciferin-H EGE luminescence, 30 min;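 active means CYP2C19 inhibition above a set limit at 5 µM in the primary screen, cut at about 50% in these data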
CYP2C9 inh = blockers of cytochrome P450 2C9 activity – biochemical, luminescence, ADME assay, primary screen; P11712; CYP2C9 Supersomes, luciferin-H conversion; inhibition, % at 5 µM; actives 20% (n = 96,000); AID 777, 2007;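 active means blocking of liver enzyme CYP2C9 beyond about 50% at 5 µM, limit read from the data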
Target sequence (P11712 whole entry, looked up): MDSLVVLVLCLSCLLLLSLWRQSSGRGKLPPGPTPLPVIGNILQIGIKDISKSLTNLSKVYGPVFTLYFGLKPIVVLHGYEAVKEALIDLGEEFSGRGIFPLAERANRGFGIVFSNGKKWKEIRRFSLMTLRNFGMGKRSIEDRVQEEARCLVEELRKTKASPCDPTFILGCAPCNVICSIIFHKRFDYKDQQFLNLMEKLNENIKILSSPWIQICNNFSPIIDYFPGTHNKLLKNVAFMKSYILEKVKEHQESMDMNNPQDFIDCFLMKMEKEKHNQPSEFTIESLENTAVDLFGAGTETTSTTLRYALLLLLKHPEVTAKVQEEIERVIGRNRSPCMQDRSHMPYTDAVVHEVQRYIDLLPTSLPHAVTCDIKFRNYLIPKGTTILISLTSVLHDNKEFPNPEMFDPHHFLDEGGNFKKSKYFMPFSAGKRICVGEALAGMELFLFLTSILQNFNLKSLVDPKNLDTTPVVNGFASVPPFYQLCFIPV
CYP2C9 activ = human CYP2C9 activators, primary screen, biochemical, luminescence. Cytochrome P450 2C9 (Homo sapiens), P11712. recombinant CYP2C9, luciferin-H conversion; stronger effect = higher value; factor 1 = untreated enzyme, 0 = blocked. activation factor at 5 µM. actives 1.4% (n = 96,000). AID 1024, 2008;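 active means activation factor of 2 or more for CYP2C9 at a 5 µM dose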
PostGolgi yeast = phenotypic screen on post-Golgi transport, primary screen | post-Golgi transport phenotypic cell assay | inhibition, % at 10 µM | actives 0.9% (n = 98,000);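 further: yeast cells grown in 1536-well plates; yeast grown about 18 h at 30C before absorbance read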
PostGolgi ctrl = growth inhibition of yeast control strain, primary screen, counter-screen for post-Golgi transport modulator project; AID 738, 2007; actives 5% (n = 98,000); efflux-deficient yeast background strain, growth absorbance A615, 16 h; inhibition, % at 10 µM
A number is an active result; n = inactive; x = no result shown. Unless noted, no stated cut-off is given here; in the data, active means inhibition above about 30%; inactive means the rest.

SMILES	CYP2C19 act	CYP2C19 inhib	CYP2C9 inh	CYP2C9 activ	PostGolgi yeast	PostGolgi ctrl
Cc1cccc(NS(=O)(=O)c2ccccc2)n1	n	n	n	n	n	n
CCCNS(=O)(=O)c1ccc(OCC(=O)Nc2ccc3c(c2)OCCO3)cc1	n	n	70	n	n	n
Cc1ccc(C)c(N(C)C(=O)COc2cc(=O)n(C)c3ccccc23)c1	n	n	n	n	n	n
CCCN1Cc2cccc(C(=O)Nc3ccc4c(c3)OCO4)c2C1=O	n	n	60	n	n	n
O=C(/C=C/c1ccccc1)Nc1ncn[nH]1	n	n	n	n	n	n
CCOC(=O)NCCc1ccc(OC)cc1	n	83	64	n	n	n
Cc1ccccc1NC(=O)c1ccc(C)c(S(=O)(=O)Nc2ccccn2)c1	n	n	n	n	n	n
N=C1C(c2nc3ccccc3c(=O)[nH]2)=C(O)CN1CCO	n	n	n	n	n	n
COC(=O)CCSCc1cn2cc(Cl)ccc2n1	n	n	n	n	n	n
Cn1c(C(=O)NCc2ccc3c(c2)OCO3)cc2sccc21	n	80	75	n	n	n
O=C(NCc1ccc2c(c1)OCO2)c1cc2ncc(Br)cn2n1	n	n	n	n	n	n
COc1ccc(S(=O)(=O)Nc2ccc(Cl)cn2)c(C)c1C	n	n	53	n	n	n
O=C(CCN1C(=O)c2ccccc2S1(=O)=O)Nc1ccc2c(c1)OCCO2	n	n	59	n	n	n
CCCn1nnc(NCc2ccc(OCc3cccs3)c(OC)c2)n1	n	n	86.4	n	n	n
COc1ccc(-c2nn3c(-c4ccco4)nnc3s2)cc1OC	n	n	n	n	n	31
Cc1cc(NCCO)nc(N2CCOCC2)n1	n	n	n	n	n	n
COc1cc(OC)c(NC(=O)CCNS(=O)(=O)c2cc(Br)cnc2N)cc1Cl	n	n	94.4	n	n	n
O=C(Nc1ccc2nc(-c3cccnc3)[nH]c2c1)c1ccccc1F	n	n	n	n	n	n
CCc1nccn1S(=O)(=O)c1cc(Br)ccc1OC	n	97	n	n	n	n
CCCCN(C)CCn1c(=S)[nH]c2ccc(N3CCOCC3)cc2c1=O	n	n	n	n	n	n
NC(=O)Cn1c2[n+](c3ccccc31)CC(O)CS2 (configuration not stated)	n	n	n	n	n	n
CCCn1c(SCC(=O)Nc2cccc(C)n2)nnc1-c1ccco1	n	n	n	n	n	n
Cc1ccc(NC(=O)NCCN2C(=O)C3C4C=CC(C4)C3C2=O)cc1 (configuration not stated)	n	90.7	n	n	n	n
Cc1ccccc1NC(=O)c1cccc(S(=O)(=O)Oc2ccc([N+](=O)[O-])cc2)c1	n	79.8	n	n	n	n
Cc1ccsc1/C=N/N1CCN(c2ccccc2)CC1	n	n	n	2.1	n	n
SMILES	CYP2C19 act	CYP2C19 inhib	CYP2C9 inh	CYP2C9 activ	PostGolgi yeast	PostGolgi ctrl
CCOC(=O)c1ccccc1NC(=O)CN(c1ccccc1OC)S(C)(=O)=O	n	n	n	n	n	n
CCOc1cc(S(=O)(=O)N(CC)CC)ccc1F	n	95	n	2.3	n	n
CCOC(=O)COc1ccc2c(c1)C(=O)CC1(CCCCC1)O2	n	n	n	n	n	n
O=C(c1ccco1)N1CCCC(c2nc(-c3ccc(S(=O)(=O)NCc4ccccc4)cc3)no2)C1 (configuration not stated)	x	x	x	x	n	n
O=C(C/C=N\OCc1c(Cl)cccc1Cl)Oc1ccc(Cl)cc1Cl	n	n	n	n	n	n
O=C(C1CC1)N1CCc2cc(S(=O)(=O)N(CCO)Cc3ccccc3)ccc21	x	x	x	x	n	n
COc1cccc(C2=CC(c3cc(OC)ccc3OC)n3nnnc3N2)c1 (configuration not stated)	n	n	68	n	n	n
CCOC(=O)c1[nH]c(C)c(C(=O)NCCN2CCOCC2)c1C	n	n	n	n	n	n
CC1(C)Cc2c(C#N)c(N)sc(=S)c2CO1	n	n	68	n	n	n
COc1ccc(NC(=O)[C@@H]2[C@@H]3C(=O)N(C4CCCCC4)C(=O)[C@@H]3C3c4ccccc4C=CN32)cc1 (some centres not stated)	n	n	57	n	n	n
Cc1cccc(-n2c(CCCN3C(=O)c4ccccc4C3=O)nc3ccccc3c2=O)n1	n	52	n	n	n	n
O=C(NCC(c1cccnc1)N1CCN(c2ccccc2F)CC1)c1ccccc1 (configuration not stated)	n	52	n	n	n	n
COC(=O)c1ccccc1NC(=O)C(CCS(C)(=O)=O)NC(C)=O (configuration not stated)	n	n	n	n	n	n
CN(C)c1nc2n(c(=O)n1)C(C#N)CS2 (configuration not stated)	x	x	x	x	n	n
CC(=O)CSc1nc2ccc(Nc3nc(N4CCOCC4)nc(N4CCOCC4)n3)cc2s1	n	75	55	n	n	n
c1ccc(N2CCN(c3nc(NCc4ccco4)c4ccccc4n3)CC2)cc1	n	96	91	n	n	n
CC1CN(c2nc3c(c(=O)n(C)c(=O)n3C)n2Cc2c(F)cccc2Cl)CC(C)O1 (configuration not stated)	n	n	59	n	n	n
CN1/C(=C/C=N/n2cnnc2)C(C)(C)c2ccccc21	n	92	n	n	n	n
COc1ccc(S(=O)(=O)N2CCCC(C(=O)NCc3ccncc3)C2)cc1Cl (configuration not stated)	n	100	98	n	n	n
Cc1cc(C)c(C#N)c(SCc2ccc(C#N)cc2)n1	n	n	n	n	n	n
O=C(O)C1CC(c2ccccc2F)=NO1 (configuration not stated)	n	n	n	n	n	n
O=C(COC(=O)c1ccccc1NC(=O)c1ccco1)NCC1CCCCC1	n	79.4	94.7	n	n	n
CC(C)(C)NC(=O)CN(C(=O)CSc1nnc(COc2ccccc2)o1)c1cccc(F)c1	n	n	n	n	n	n
CCN(CC(=O)NC(C)C)C(=O)c1ccc(S(=O)(=O)N(C)c2ccccc2OC)cc1	n	n	n	n	n	n
